# Experimental data: ChEMBL document CHEMBL3988442, “University of Dundee, Small-Polar-MMV Screening Library” (2021)
# The campaign covered roughly 69,000 compounds. About 1,000 (1.4%) showed an effect of 50% or more. What follows is part of a selection rich in strong results, with near analogues and random picks from the rest.
# Tested on: Leishmania donovani
# Test: Leishmania intramacrophage assay
# Assay type: functional, organism-based
# Parameters: scale not given: in the data most compounds retested in dose-response had high values
smiles,measurement,setting,value
COc1cc(N2CC[C@H](O)[C@@H]2Cc2cnn(C)c2)ncn1,Percent Effect,"30 µM, 30.03 µM",12.89%
COc1ccccc1C(=O)N1C[C@@H]2CCCCN(CC(N)=O)[C@@H]2C1,Percent Effect,"30.3 µM, […]",-33.88%
O=C(Nc1ccccn1)N(CCO)Cc1ccccc1Br,Percent Effect,30 µM,5.548%
CN1CCN(Cc2ccc(-c3ccc4[nH]ccc4c3)nc2)CC1,Percent Effect,"30.3 µM, […]",-38.55%
CN1CCN(Cc2ccc(-c3ccc(C(N)=O)cc3)nc2)CC1,Percent Effect,"30.3 µM, […]",77.28%
CN1CCN(Cc2ccc(-c3ccc(-c4ccn[nH]4)cc3)nc2)CC1,Percent Effect,"30.3 µM, […]",8.288%
CS(=O)(=O)N1CC[C@H]2OCC[C@@]2(C(=O)NCc2ccccn2)C1.O=C(O)C(F)(F)F,Percent Effect,"30.3 µM, […]",38.61%
CC(C)N1CC2(CCCN(c3ccccn3)C2)CCC1=O (stereo not drawn),Percent Effect,"30.3 µM, […]",24.82%
CC(C)N1CC2(CCCN(c3ccnc4ccccc34)C2)CCC1=O (stereo not drawn),Percent Effect,"30.3 µM, […]",61.79%
CC(C)N1CC2(CCC1=O)CCN(c1ccnc3ccccc13)CC2,Percent Effect,"30.3 µM, […]",16.36%
CN1CCN(C(=O)c2cccc(S(=O)(=O)NCC3(C)COC3)c2)CC1,Percent Effect,"30.3 µM, […]",33.44%
COc1cc(NCc2c(C)noc2C)c(OC)cc1Cl,Percent Effect,"30.3 µM, […]",13.7%
COC(=O)COc1cc(NCc2c(C)noc2C)c(Cl)cc1C,Percent Effect,"30.3 µM, […]",56.06%
COc1cc(Cl)c(NCc2c(C)noc2C)cc1OC,Percent Effect,"30.3 µM, […]",14.57%
CN1C(=O)COc2cc(NC(=O)CCc3nc4cccnc4[nH]3)ccc21,Percent Effect,"30.3 µM, […]",33.08%
O=C(CCc1nc2cccnc2[nH]1)Nc1ccc2c(c1)NC(=O)CO2,Percent Effect,"30.3 µM, […]",20.44%
CN1C(=O)COc2ccc(NC(=O)CCc3nc4cccnc4[nH]3)cc21,Percent Effect,"30.3 µM, […]",53.55%
O=C(N[C@@H]1CCN(C(=O)c2cc[nH]c2)C[C@H]1O)c1ccccn1,Percent Effect,"30.3 µM, […]",4.682%
CN1CCC(CNC(=O)c2cccc(CN3CCCCCC3)c2)C1 (stereo not drawn),Percent Effect,"30.3 µM, […]",-20.09%
CCC[C@H]1CN(S(C)(=O)=O)C[C@@H]1NC(=O)CCOCC,Percent Effect,"30.3 µM, […]",-29.93%
Cc1ccc(NC(=O)c2n[nH]c(-n3cnnc3)n2)cc1,Percent Effect,"30.3 µM, […]",53.89%
CCc1ccc(NC(=O)c2n[nH]c(-n3cnnc3)n2)cc1,Percent Effect,"30.3 µM, […]",-23.27%
O=C(Nc1ccccc1)c1n[nH]c(-n2cnnc2)n1,Percent Effect,"30.3 µM, […]",15.16%
O=C(NCC(O)(c1ccco1)C1CC1)c1ccccc1F (stereo not drawn),Percent Effect,"30.3 µM, […]",-8.312%
CCCS(=O)(=O)CCN1CCOC(c2ccsc2)C1 (stereo not drawn),Percent Effect,"30.3 µM, […]",22.47%
CNS(=O)(=O)CC(=O)N1CCC(c2ccc(F)c(F)c2)CC1,Percent Effect,"30.3 µM, […]",9.155%
CC(C)c1nnc2n1CCN(C(=O)c1ccc3c(c1)NC(=O)CO3)C2,Percent Effect,"30.3 µM, […]",10.03%
O=C(C1CCC1)N1C[C@@H]2CCN(c3cccnc3)C[C@@H]2C1.O=C(O)C(F)(F)F,Percent Effect,"30.3 µM, […]",7.145%
Fc1cccc(N2C[C@H]3CCN(c4cccnc4)C[C@H]3C2)c1.O=C(O)C(F)(F)F,Percent Effect,"30 µM, 30.03 µM",57.72%
O=C(O)C(F)(F)F.O=C(c1ccc(F)cc1)N1C[C@@H]2CCN(c3cccnc3)C[C@@H]2C1,Percent Effect,"30.3 µM, […]",-2.032%
CCn1cnnc1C1CCN(C(=O)c2cccc3c2ccn3C)CC1,Percent Effect,"30 µM, 30.03 µM",34.62%
CNC(=O)Cc1ccc(NC(=O)NC2(c3cccc(F)c3)CC2)cc1,Percent Effect,"30.3 µM, […]",15.99%
Cc1nnc(-c2cccc(N3CCC(NC4CCSC4)CC3)c2)s1 (stereo not drawn),Percent Effect,"30.3 µM, […]",17.73%
Cc1ccc(-c2cccc(N3CCC(NC4CCOCC4)CC3)c2)cc1,Percent Effect,"30.3 µM, […]",88.48%
Clc1cccc(-c2cccc(N3CCC(NC4CCOCC4)CC3)c2)c1,Percent Effect,"30.3 µM, […]",97.72%
CCc1cccc(N2CCC(NC(=O)C3CCOCC3)CC2)c1,Percent Effect,30 µM,8.469%
Cc1nc(-c2cccc(N3CCC(NC4CCOCC4)CC3)c2)cs1,Percent Effect,"30.3 µM, […]",22.64%
O=C(Cc1cccc(O)c1)NC1CCN(c2cccc(Cl)c2)C1 (stereo not drawn),Percent Effect,"30.3 µM, […]",5.178%
CN(C(=O)Cn1nc(-c2cccs2)ccc1=O)C1CCS(=O)(=O)C1 (stereo not drawn),Percent Effect,"30 µM, 30.03 µM",-0.2404%
CCn1nc(C)c2nnn(CC(=O)Nc3ccc(C)c(C)c3)c(=O)c21,Percent Effect,"30.3 µM, […]",-87.23%
COCCN1CCOCC12CCN(c1ccc(C#N)cc1)CC2.O=C(O)C(F)(F)F,Percent Effect,"30.3 µM, […]",3.251%
O=C(N[C@@H]1CCCNC1)C1(Oc2ccc(Cl)cc2)CCNCC1,Percent Effect,"30.3 µM, […]",12.74%
CO[C@H]1COC[C@@H]1NC(=O)C1(Oc2ccc(Cl)cc2)CCNCC1,Percent Effect,"30.3 µM, […]",9.396%
O=C(N[C@@H]1C[C@H]2CC[C@@H]1C2)C1(Oc2ccc(Cl)cc2)CCNCC1,Percent Effect,"30.3 µM, […]",99.44%
CCOc1ccc(OCc2nc3c(c(=O)[nH]2)CCNC3)cc1,Percent Effect,"30.3 µM, […]",15.57%
COc1ccc(Br)c(C(=O)NCCNc2ccc(C(F)(F)F)cn2)c1,Percent Effect,"30 µM, 30.03 µM",56.64%
COc1ccc(C(=O)NCCCNc2ccc(C(F)(F)F)cn2)cc1,Percent Effect,30 µM,37.73%
O=C(NCCCNc1ccc(C(F)(F)F)cn1)c1ccc(F)cc1Br,Percent Effect,30 µM,45.44%
CCOC(=O)N1CCc2ccccc2C12CCNCC2.Cl,Percent Effect,"30.3 µM, […]",0.5062%
COC(=O)Nc1ccc(CNc2cncc(-n3cccn3)n2)cc1,Percent Effect,30 µM,52.92%
COCc1ccc(CNc2cncc(-n3cccn3)n2)cc1,Percent Effect,30 µM,27.73%
CNC(=O)COc1ccc(CNc2cncc(-n3cccn3)n2)cc1,Percent Effect,30 µM,19.22%
CN1CC[C@H]2CN(C(=O)c3ccc4sc5c(c4c3)CCNC5=O)C[C@H]21,Percent Effect,"30.3 µM, […]",4.332%
